Results published in PubChem BioAssay AID504904 (The Scripps Research Institute Molecular Screening Center, 2011).
The list shows a part of the results. Calls of active or inactive are those of the source. No stated cut-off is given here; in the data, active means activation above about 18%; inactive means the rest.

biological target: Mu-type opioid receptor (Homo sapiens) + Delta-type opioid receptor (Homo sapiens) (UniProt P35372+P41143); experiment: agonists of MOR-DOR heterodimerization, confirmation, cell-based, luminescence (AID 504904); conditions: cells, luminescence complementation, at 9.3 µM, hits give high values;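 further: 0% = vehicle-treated cells and 100% = reference agonist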
Sequence (P35372 whole entry, looked up): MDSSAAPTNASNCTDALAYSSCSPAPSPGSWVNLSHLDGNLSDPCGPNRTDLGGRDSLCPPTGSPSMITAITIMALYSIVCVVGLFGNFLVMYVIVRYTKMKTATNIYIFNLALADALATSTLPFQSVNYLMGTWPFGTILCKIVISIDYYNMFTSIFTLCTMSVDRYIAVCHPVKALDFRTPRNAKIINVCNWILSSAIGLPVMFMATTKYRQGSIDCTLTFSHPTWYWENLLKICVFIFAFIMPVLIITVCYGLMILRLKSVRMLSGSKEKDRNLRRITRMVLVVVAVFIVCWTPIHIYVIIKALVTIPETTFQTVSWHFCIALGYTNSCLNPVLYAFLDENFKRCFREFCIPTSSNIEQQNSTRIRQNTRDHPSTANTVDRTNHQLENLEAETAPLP
Sequence (P41143 whole entry, looked up): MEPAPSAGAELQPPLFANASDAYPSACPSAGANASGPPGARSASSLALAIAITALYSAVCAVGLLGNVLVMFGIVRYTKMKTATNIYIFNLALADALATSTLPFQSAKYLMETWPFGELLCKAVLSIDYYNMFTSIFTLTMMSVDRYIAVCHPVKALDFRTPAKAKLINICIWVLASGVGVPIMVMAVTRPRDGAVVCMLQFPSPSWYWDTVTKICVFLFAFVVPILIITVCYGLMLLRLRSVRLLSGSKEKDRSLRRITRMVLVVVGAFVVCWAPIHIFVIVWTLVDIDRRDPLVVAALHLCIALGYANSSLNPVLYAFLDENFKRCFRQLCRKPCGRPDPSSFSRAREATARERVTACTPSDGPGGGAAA

SMILES	activation
Cc1ccc(S(=O)(=O)N(CC(=O)Nc2cccnc2)c2ccc(Br)cc2)cc1	20.6% (active)
Cc1ccc(CN(C(=O)c2sc3ccccc3c2Cl)C2CCS(=O)(=O)C2)cc1 (stereo unspecified)	24.1% (active)
N#CC(C(=O)c1ccc(S(=O)(=O)N2CCCCCC2)cc1)c1nc2ccccc2[nH]1 (stereo unspecified)	6.41% (inactive)
COCCCNc1nc2c(-c3cccc(C)c3)nnn2c2ccc(Cl)cc12	15.3% (inactive)
CC1CCCN(CCOCCOc2ccccc2-c2ccccc2)C1 (stereo unspecified)	1.28% (inactive)
CCc1ccc(C(CNc2nc(C(F)(F)F)nc3ccccc23)N(C)C)cc1 (stereo unspecified)	42.4% (active)
CN(C)C(CNC(=O)c1cc2ccccc2o1)c1ccccc1 (stereo unspecified)	1.4% (inactive)
CN1CCN(c2ccc([N+](=O)[O-])c(Sc3nc4ccccc4[nH]3)c2)CC1	1.22% (inactive)
Cc1ccc(CNC(=O)CC(NC(=O)c2ccccc2)c2ccccc2)cc1 (stereo unspecified)	-2.24% (inactive)
CC(c1cccnc1)N(CCN(C)C)C(=O)Nc1ccc(Cl)c(Cl)c1 (stereo unspecified)	-0.05% (inactive)
Cc1ccc(O)c(NC(=S)NC(=O)COc2ccc(Br)cc2)c1	2.92% (inactive)
COc1cccc(/C=N/Nc2cc(C)nc(-c3ccccc3O)n2)c1O	-1.59% (inactive)
COc1cc(C(=O)OC(C)C(=O)NCC2CCCCC2)cc(NC(=O)c2ccco2)c1OC (stereo unspecified)	213% (active)
COc1ccc(C(CNCC(=O)Nc2ccccc2F)N(C)C)cc1 (stereo unspecified)	145% (active)
CN1C(CC(=O)Nc2ccc(Br)cc2)c2ccccc2CC1(C)C (stereo unspecified)	89.7% (active)
C=C(C)COc1ccc(-c2n[nH]c(C)c2-c2ccccc2)c(O)c1	13.3% (inactive)
Cc1ccc(Nc2ccccc2N)cc1	3.92% (inactive)
O=C(NCc1cn2ccsc2n1)Nc1ccc(Cl)cc1	7.03% (inactive)
CCNS(=O)(=O)c1ccc(NC(=O)Nc2cccc(OC)c2)cc1	3.23% (inactive)
Cc1cc(C)cc(C(=O)N(CCc2ccccc2)C2=CC3CCC(C2)N3C)c1 (stereo unspecified)	137% (active)
COC(=O)c1ccc(C23CC4(C2)[C@H](CN(Cc2cccnc2)[C@@H]4c2ccccc2)C3c2ccc(Cl)nc2)cc1 (stereo partly specified)	17.2% (inactive)
